Values without a mark were called inactive. Where a call stands in place of a potency, no number is given. Calls of active or inactive are those of the source. Calls come from the whole dose curve; as a rule, active = well fitted curve in the direction sought with a large enough effect in the repeat runs; inconclusive = weak or mixed curves; inactive = flat fitted curve, though single readings scatter.
Experiment: qHTS assay to test for compound auto fluorescence at 460 nm (blue) in HepG2 cells (AID 720687)
Details: autofluorescence 405/460 nm, 1 h; series mostly up to 91.3 µM
Excerpt: U.S. Tox21 Program National Center for Advancing Translational Sciences [NCATS] NIH Chemical Genomics Center [NCGC] U.S. Environmental Protection Agency [EPA] National Institutes of Environmental Health Sciences [NIEHS] National Toxicology Program [NTP] U.S. Food and Drug Administration [FDA] Tox21 Assay Overview: Compound auto fluorescence often interferes with screening of the compound library against various biological targets and signaling pathways. Some of these compounds may have fluorophoric properties. Such properties may interfere with the assay outputs resulting in false positives and/or negatives. To decrease such complications and ensure the compound activities are relevant in terms of biological response, the Tox21 10K compound library was screened for auto fluorescence. From the fluorophores used as reporter signals in our screening assays, the auto fluorescence equivalencies of compounds against three fluorophores have been evaluated: Triamterene, Fluorescein and Rose Bengal sodium for blue, green and red fluorescence, respectively. The fluorescence intensities were measured using Excitation/Emission wavelengths at 405/460nm, 485/535nm and 540/590nm for blue, green and red labels, respectively. This assay includes the blue fluorescence data.
Tox21 Assay Protocol Summary: 2,000 HepG2 cells in 5 uL of culture medium (MEM containing 10% FBS) per well were dispensed into black wall/clear bottom 1536-well plates using a Multidrop Combi Dispenser (ThermoFisher Scientific, Waltham, MA). The assay plates were incubated overnight at 37 C to allow cell attachment to the well bottom, followed by the transfer of 23 nL compound or DMSO vehicle by a pintool work station (Kalypsys , San Diego, CA). After the assay plates were incubated for 1 hr at 37 C and 5% CO2, fluorescence intensities in the assay plates were measured by an Envision (PerkinElmer, Shelton, CT) plate reader using three labels for measuring blue, green and red fluorescence at […] 460, 535 and 590 nm respectively.
In the case of `CCCCOC(=O)CO`, the Potency was “inactive”.
With `Nc1ccc(C(=O)O)c(O)c1` the Potency was “inactive”.
For `O=C(O)CCN(C1(C(=O)NO)CCCC1)S(=O)(=O)c1ccc(Oc2ccc(F)cc2)cc1`, the Potency was “inactive”.
In the case of `C=Cc1ccccc1C=C`, the Potency was “inactive”.
With `CCCCCCCCCCCCOC(=O)c1ccc(O)cc1` the Potency was “inactive”.
With `O=c1[nH]c2ccccc2n1CCCN1CCN(C(c2ccccc2)c2ccccc2)CC1` the Potency was “inactive”.
With `CC[N+](CC)(CC)CCOc1ccc(/C=C/c2ccccc2)cc1` the Potency was “inactive”.
For `c1ccsc1`, the Potency was “inactive”.
For `C=CCn1c(=O)n(CC=C)c(=O)n(CC=C)c1=O`, the Potency was “inactive”.
With `CCCCOC(=O)CC` the Potency was “inactive”.
With `CCCCCC(C)OC(=O)COc1ccc(Cl)c2cccnc12` (stereo not given) the Potency was “inactive”.
With `Cc1cccc(C(=O)O)c1O` the Potency was “inactive”.
In the case of `CC/C=C\CCCCCO`, the Potency was “inactive”.
In the case of `O=S(=O)(O)c1ccc(N=Nc2c(O)ccc3ccccc23)cc1`, the Potency was “inactive”.
With `CCc1oc2ccccc2c1C(=O)c1cc(I)c(O)c(I)c1` the Potency was “inactive”.
In the case of `c1cnccn1`, the Potency was “inactive”.
For `Nc1cc(Cl)c(O)c(Cl)c1`, the Potency was “inactive”.
For `Cc1cc(-n2nc3ccc(Cl)cc3n2)c(O)c(C(C)(C)C)c1`, the Potency was “inactive”.
`CCOc1ccc2ccccc2c1C(=O)N[C@@H]1C(=O)N2[C@@H]1SC(C)(C)[C@@H]2C(=O)O` gave a fluorescence, % of fluorescent control of 0.172% [at 18.6 µM].
For `CCCCCCC1CCCC(=O)O1` (stereo not given), the Potency was “inactive”.
With `COc1c(C)c2c(c(O)c1C/C=C(\C)CCC(=O)OCCN1CCOCC1)C(=O)OC2` the Potency was “inactive”.
With `CCC(C)[O-].CCC(C)[O-].CCOC(=O)/C=C(/C)[O-].[Al+3]` the Potency was “inactive”.
In the case of `CCCCN(CCCC)CC(O)c1cc(Cl)cc2c1-c1ccc(Cl)cc1/C2=C/c1ccc(Cl)cc1` (stereo not given), the Potency was “inactive”.
With `O=C1CCCCCCCCCCCCCCCO1` the Potency was “inactive”.
With `CCN1C(=O)c2ccccc2C1Nc1ccc(OCCN2CCCCC2)cc1` (stereo not given) the Potency was “inactive”.
With `Cc1c(C)c2c(c(C)c1O)CC[C@@](C)(CCC[C@H](C)CCC[C@H](C)CCCC(C)C)O2` the Potency was “inactive”.
In the case of `CC(=O)Oc1cc2c(s1)CCN(C(C(=O)C1CC1)c1ccccc1F)C2` (stereo not given), the Potency was “inactive”.
In the case of `CC(C)(C)C1CCC(=O)CC1`, the Potency was “inactive”.
For `CCCCCCCCCCCCCCCC[N+](C)(C)CC`, the Potency was “inactive”.
For `COC1=C(OC)C(=O)C(CCCCCCCCCCO)=C(C)C1=O`, the Potency was “inactive”.
For `CCCC(=O)OC(C)(C)Cc1ccccc1`, the Potency was “inactive”.
In the case of `Oc1ccccc1O`, the Potency was “inactive”.
For `OC/C=C/CO`, the Potency was “inactive”.
In the case of `Cl[Si](Cl)(c1ccccc1)c1ccccc1`, the Potency was “inactive”.
For `CC1=CCC(=C(C)C)CC1`, the Potency was “inactive”.
For `CC(C(=O)O)c1ccc2c(c1)[nH]c1ccc(Cl)cc12` (stereo not given), the Potency was “inactive”.
For `Oc1c(I)cc(Cl)c2cccnc12`, the Potency was “inactive”.
In the case of `Cc1cc(=O)oc2cc(O)cc(O)c12`, the Potency was 35.5 µM [fluorescent] (active).
With `CCCCCCCCCCOC(=O)c1ccccc1C(=O)OCCCCCCCC` the Potency was “inactive”.
For `OCC(F)(F)F`, the Potency was “inactive”.
Potency is the fitted concentration of half-maximal effect; tags give direction and shape of the fitted curve or compound fluorescence and quenching.
